Experimental data: PubChem BioAssay AID1159580 (chemical genetic matrix, 2015)
The campaign covered roughly 5,500 compounds. About 2,000 (36%) were called active. Inconclusive results (about 18%) are left out. Cut-off read from the data, not from the text of the source: active = normalized growth mostly below about 0.91 (no sharp cut-off); inconclusive = no clear call, values can overlap the other calls; inactive = mostly above about 0.92. The list shows a part of the results.

Test: chemical genetic growth profiling, strain panel (AID 1159580);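 note: tested at 20 µM; growth read once vehicle control cultures reached saturation at 30 °C; 1 = growth at the plate median or of vehicle wells; lower values mean less growth of the strain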
Conditions: S. cerevisiae deletion strains, growth OD

Measured: normalized growth

CCOc1ccc2nc(S(N)(=O)=O)sc2c1
inactive: locus YHR030C, strain SLT2, stronger effect = lower value 0.978 | locus YHR079C, strain IRE1, stronger effect = lower value 0.969 | locus YJL095W, strain BCK1, stronger effect = lower value 1.02 | locus YJR066W, strain TOR1, stronger effect = lower value 0.924 | locus YLR113W, strain HOG1, stronger effect = lower value 1.05 | locus YNL183C, strain NPR1, stronger effect = lower value 0.927 | locus YOR231W, strain MKK1, stronger effect = lower value 0.955 | locus YPL256C, strain CLN2, stronger effect = lower value 0.963
